Tau fibril FP: tau fibrillization inhibition (FP); P10636; K18 P301L tau heparin fibrillization, Alexa594 FP, 6 h; Potency, µM (series often up to 57.7 µM), usual class: inhibitors; hit rate 0.39% among 280,000; AID 1468; further: nearly all actives have a fitted effect of over 55% in size
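Recombinant K18 P301L […], labeled with Alexa 594 at 0.24 uM over 15 uM unlabeled; heparin inducer 20 uM final; 37 C, 6 hr; FP endpoint.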
HPGD inh: inhibitors of human 15-hydroxyprostaglandin dehydrogenase (HPGD). P15428. purified HPGD, NADH fluorescence kinetic, PGE2 substrate. Potency, µM, usual class: inhibitors. hit rate 4.3% among 150,000. AID 894; active means well fitted inhibition curve with a large enough effect, not every such curve was filed as active; inconclusive means small, poorly fitted or top-dose-only effect, or another doubt; inactive means no such curve, though single readings can be large or run the other way
Target sequence (P15428 whole entry, looked up): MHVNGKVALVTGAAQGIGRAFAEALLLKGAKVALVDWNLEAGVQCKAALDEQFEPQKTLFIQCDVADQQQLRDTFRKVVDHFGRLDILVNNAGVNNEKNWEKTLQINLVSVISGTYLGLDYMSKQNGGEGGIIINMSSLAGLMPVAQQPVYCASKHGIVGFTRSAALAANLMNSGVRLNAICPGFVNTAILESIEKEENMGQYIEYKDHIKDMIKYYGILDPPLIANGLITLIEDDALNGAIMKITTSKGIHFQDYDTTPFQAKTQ
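20 nM HPGD preincubated 15 min at room temperature with compound in 50 mM Tris-HCl pH 8, 0.01% Tween 20. Started with 1 mM NAD+ and 30 uM prostaglandin E2; NADH fluorescence (360/450 nm) read 5 times over 30-s intervals, last minus first.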
Tau fluor cs: counter-screen for tau fibril formation inhibitors. tau K18 P301L Alexa594 fluorescence, heparin fibrillization. Potency, µM (titrated, usually from 57.7 µM). hit rate 0.93% among 280,000. AID 1463; further: nearly all actives have a fitted effect of over 55% in size
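Human tau K18 P301L (15 uM unlabeled, 0.24 uM Alexa 594-labeled) in 100 mM sodium acetate pH 7 with 20 uM heparin, 6 hr at 37 C. ThT 30 uM added, 1 hr ambient; Alexa 594 FP and total fluorescence read at 555/632 nm.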
ALDH1A1 block: ALDH1A1 (human) enzyme inhibition; P00352; Purified ALDH1A1, NADH fluorescence, propionaldehyde substrate; Potency, µM (doses to about 75.3 µM), actives largely listed as inhibitors; AID 1030; hit rate 7.3% among 220,000; active means well fitted inhibition curve with a large enough effect, not every such curve was filed as active; inconclusive means small, poorly fitted or top-dose-only effect, or another doubt; inactive means no such curve, though single readings can be large or run the other way
Target sequence (P00352 whole entry, looked up): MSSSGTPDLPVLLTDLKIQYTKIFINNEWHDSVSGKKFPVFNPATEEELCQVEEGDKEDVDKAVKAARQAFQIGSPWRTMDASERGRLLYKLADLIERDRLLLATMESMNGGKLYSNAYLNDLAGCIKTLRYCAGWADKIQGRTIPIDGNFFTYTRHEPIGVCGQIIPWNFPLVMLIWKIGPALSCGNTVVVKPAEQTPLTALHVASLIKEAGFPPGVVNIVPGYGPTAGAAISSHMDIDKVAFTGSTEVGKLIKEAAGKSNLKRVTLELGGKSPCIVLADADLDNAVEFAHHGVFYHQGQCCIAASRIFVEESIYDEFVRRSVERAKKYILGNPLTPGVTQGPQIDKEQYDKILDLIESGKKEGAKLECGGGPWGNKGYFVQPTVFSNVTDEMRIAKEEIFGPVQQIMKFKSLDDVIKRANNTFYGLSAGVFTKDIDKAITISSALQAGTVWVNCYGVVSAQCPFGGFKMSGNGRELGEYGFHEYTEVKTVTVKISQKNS
Tau ThT inhib: tau fibrillization inhibition (ThT binding); P10636; recombinant tau K18 P301L (four-repeat tau fragment), heparin-induced fibrillization, ThT fluorescence; Potency, µM (highest dose often 57.4 µM), hits mostly inhibitors; hit rate 2.1% among 270,000; further: nearly all actives have a fitted effect of over 55% in size
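Heparin-induced fibrillization of the P301L-mutant K18 repeat-domain fragment of human tau was followed by ThT binding in quantitative high-throughput format.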
JMJD2E inh: blocks human JMJD2E demethylase activity; B2RXH2; JMJD2E catalytic domain, FDH-coupled NADH fluorescence (FDH is formaldehyde dehydrogenase); Potency, µM (highest dose often 57.1 µM), most hits filed as inhibitors; hit rate 1.6% among 230,000; AID 2147; active means well fitted inhibition curve with a large enough effect, not every such curve was filed as active; inconclusive means small, poorly fitted or top-dose-only effect, or another doubt; inactive means no such curve, though single readings can be large or run the other way; further: nearly all actives have a fitted effect of over 50% in size
Large screens that a line does not name were inactive; ! = repeats disagree; [ ] = remark or other dose. In the library only some 9.9% were active in any assay of this set; here they are far more common. Unless noted, the call rests on the fitted dose curve; in most records, active means well fitted curve in the direction sought with a large enough effect; inconclusive means small, poorly fitted or top-dose-only effect, or another doubt; inactive means no such curve, though single readings can be large; an effect the other way counts as inactive or inconclusive.

COCCCN=C(c1ccco1)n1c(=S)nc(-c2ccco2)n(CCCOC)c1=S	Tau fibril FP inconclusive, HPGD inh 28.2µM, ALDH1A1 block 3.55µM, Tau ThT inhib 31.6µM, JMJD2E inh inconclusive
CC(C)CCNC(=O)Nc1ccc2c(c1)N(Cc1ccccc1)C(=O)c1ccccc1S2	Tau fibril FP 14µM (no result: HPGD inh, ALDH1A1 block, JMJD2E inh)
COc1ccc(C(=O)/C=C/c2ccc(OC)c(Cn3nnc4ccccc43)c2)cc1	HPGD inh inconclusive, ALDH1A1 block 11µM, Tau ThT inhib inconclusive
c1ccc(Cc2nnc3sc(-c4cccs4)nn23)cc1	HPGD inh 8.9µM, ALDH1A1 block 2.8µM
COc1ccc(/C=C/C(=O)NCC2COc3ccccc3O2)cc1OC (centres undefined)	ALDH1A1 block inconclusive, Tau ThT inhib inconclusive (no result: HPGD inh)
CCCCC1=CC2=C(c3ccco3)C(=O)C(C)(OC(=O)c3ccc(OC)cc3)C(=O)C2=CN1Cc1ccc(OC)cc1 (centres undefined)	Tau fibril FP inconclusive, Tau ThT inhib 14µM!
Cc1ccc(-c2nnc(Nc3ccc(O)cc3)c3ccccc23)cc1S(=O)(=O)N1CCCCC1	Tau fluor cs 4.5µM[quencher] (no result: HPGD inh, ALDH1A1 block, JMJD2E inh)
CN(C)CC(O)Cn1c2ccc(Br)cc2c2cc(Br)ccc21 (centres undefined)	Tau fibril FP 25.1µM, Tau fluor cs inconclusive (no result: HPGD inh, JMJD2E inh)
C[C@@H]1/C(=N/O)CC2C[C@@H]1C2(C)C	ALDH1A1 block 11µM
COc1cc(OC)c(-c2c3cc(O)c(=O)cc-3oc3cc(O)c(O)cc23)cc1OC	Tau fibril FP inconclusive, HPGD inh 16µM, ALDH1A1 block 10µM, Tau ThT inhib 13µM, JMJD2E inh 5µM
Cc1ccccc1CNS(=O)(=O)c1ccc2c(c1)OCCO2	HPGD inh 25µM
Cc1ccc(OCC(=O)Nc2ccc3[nH]c(=O)sc3c2)cc1	none (no result: HPGD inh, ALDH1A1 block, JMJD2E inh)
Cc1cc(C(=O)N/N=C2\CCCC(=O)C2)c2ccccc2n1	none
O=C(Nc1ccc(N2CCCCC2)cc1)c1ccc2ccccc2n1	Tau fluor cs inconclusive, Tau ThT inhib 13µM (no result: HPGD inh)
COC(=O)CCCC1=CC2=CC(=O)C(C)(OC(=O)c3cccs3)C(=O)C2=CN1C1CCCC1 (centres undefined)	Tau fibril FP inconclusive, Tau ThT inhib 25µM
COc1ccc(C2/C=C\C(c3ccc(OC)cc3)N(Cc3ccc(F)cc3)C(=O)C(=O)N2Cc2ccc(F)cc2)cc1 (centres undefined)	none (no result: JMJD2E inh)
Cc1ccc2nc(NC(=O)Cc3cccs3)sc2c1	ALDH1A1 block 7.9µM
O=c1[nH]cnc2c1sc(=S)n2-c1ccccc1	HPGD inh 14µM, ALDH1A1 block 10µM
COC(=O)c1ccc(N2C(=O)CC(N(C)Cc3ccccc3)C2=O)cc1 (centres undefined)	Tau fibril FP inconclusive, ALDH1A1 block 8.9µM
CC(=O)NCC(=O)OCC(=O)Nc1ccc(C(C)=O)cc1	HPGD inh inconclusive, ALDH1A1 block 22µM
COc1cccc(CN(Cc2cccnc2)S(=O)(=O)c2ccc(-n3cnnn3)c(C)c2)c1	ALDH1A1 block 25µM
Cc1ccc(NC(=O)CSc2ncn[nH]2)cc1C	none (no result: HPGD inh, ALDH1A1 block, JMJD2E inh)
O=C(c1ccc(Cl)cc1Cl)N1CCC(c2nc3c(nnn3Cc3ccco3)c(=O)[nH]2)CC1	HPGD inh 20µM
Cc1sc2ccccc2[n+]1CC(=O)O	Tau fibril FP 31.6µM, Tau ThT inhib 28.2µM (no result: HPGD inh, ALDH1A1 block)
Cc1nc2nc(NCc3cccc(Cl)c3)[nH]n2c(=O)c1Cc1ccccc1	none (no result: HPGD inh, ALDH1A1 block, JMJD2E inh)
O=C1C2C3C=CC(C3)C2C(=O)N1c1ccc2c(c1)OCO2 (centres undefined)	Tau fibril FP inconclusive, Tau fluor cs inconclusive, ALDH1A1 block inconclusive, Tau ThT inhib 32µM, JMJD2E inh inconclusive
Cc1ccc2nc(Nc3ccc(Br)cc3)nc(-c3ccccc3)c2c1	Tau fibril FP inconclusive (no result: HPGD inh, ALDH1A1 block, JMJD2E inh)
O=[N+]([O-])c1ccc(CSc2ncnc3c2ncn3[C@@H]2O[C@H](CO)[C@H](O)[C@H]2O)cc1	none
CCCN1C(=O)SC(CC(=O)Nc2ccccc2)C1=O (centres undefined)	ALDH1A1 block 20µM
O=C1c2cccc3cccc(c23)C(=O)N1CC1CCN(CC(O)COc2ccc3ccccc3c2)CC1 (centres undefined)	Tau fluor cs 16µM[quencher], ALDH1A1 block inconclusive, Tau ThT inhib 13µM, JMJD2E inh inconclusive
CCCCN1C(=O)Nc2ccccc2S1=O (centres undefined)	HPGD inh 16µM
CCN(CC)c1nn2c(=O)c(C(=O)NCCc3ccc(C)cc3)cnc2s1	none (no result: HPGD inh, ALDH1A1 block, JMJD2E inh)
CN(Cc1ccccc1)c1nc(-c2cccc([N+](=O)[O-])c2)nc2ccccc12	ALDH1A1 block inconclusive
O=C(O)c1cnc(-c2ccccc2)nc1C(F)(F)F	none (no result: HPGD inh)
CCOC(=O)C1(CCOc2ccccc2)CCN(Cc2ccc(C)o2)CC1	ALDH1A1 block 18µM (no result: HPGD inh)
Cc1c(Cl)cccc1NC(=O)CSc1ncccc1C(=O)Oc1ccccc1Cl	none (no result: HPGD inh, ALDH1A1 block, JMJD2E inh)
CCN1C/C(=C/c2cccs2)c2nc3ccccc3c(C(=O)O)c2C1	Tau ThT inhib inconclusive, JMJD2E inh 25µM (no result: HPGD inh, ALDH1A1 block)
OC(CNCCCCNCC(O)C(F)(F)F)C(F)(F)F (centres undefined)	none (no result: HPGD inh)
O=C1C=C(c2ccccc2)C(=O)N1Nc1ccccc1	HPGD inh inconclusive, ALDH1A1 block 22µM, Tau ThT inhib inconclusive
O=C(Nc1ccc(NC(=S)NC(=O)c2cccs2)cc1)c1ccccc1	ALDH1A1 block inconclusive, Tau ThT inhib inconclusive
O=[N+]([O-])c1cccc(N/N=C/c2cc([N+](=O)[O-])ccc2O)c1	Tau fluor cs inconclusive, Tau ThT inhib inconclusive (no result: HPGD inh)
COc1cc([C@H]2Oc3cc([C@H]4Oc5cc(O)cc(O)c5C(=O)[C@@H]4O)ccc3O[C@@H]2CO)ccc1O	ALDH1A1 block 14µM (no result: Tau fibril FP, Tau fluor cs, Tau ThT inhib, JMJD2E inh)
O=C(CCn1cccc1)NCc1ccc2c(c1)OCO2	HPGD inh 20µM
COC(=O)CCCC1=CC2=CC(=O)C(C)(OC(=O)c3cccs3)C(=O)C2=CN1CCc1c[nH]c2ccccc12 (centres undefined)	Tau ThT inhib inconclusive, JMJD2E inh 5.6µM!
COc1ccccc1-c1nnc(NC(=O)CSc2nncn2C)s1	ALDH1A1 block inconclusive, JMJD2E inh inconclusive (no result: HPGD inh)
COc1ccc(CCNC(=O)c2ccc(Cn3c(SCc4ccccc4)nc4cccnc43)cc2)cc1	none (no result: HPGD inh, ALDH1A1 block, JMJD2E inh)
N[C@@H](C(=O)N[C@@H]1C(=O)N2C(C(=O)O)=C(Cl)CS[C@H]12)c1ccccc1	Tau fibril FP inconclusive, HPGD inh inconclusive, ALDH1A1 block inconclusive, Tau ThT inhib 28µM, JMJD2E inh inconclusive
CCOc1cc(/C=C2\N=C(SC)SC2=O)cc([N+](=O)[O-])c1OC(C)=O	HPGD inh 16µM, Tau fluor cs inconclusive, ALDH1A1 block 28µM, Tau ThT inhib 3.5µM
C=C(C)[C@H]1CC=C(CO)CC1	ALDH1A1 block inconclusive (no result: JMJD2E inh)
Cc1cccc(-c2nc(SCC(=O)Nc3ccc4c(c3)OCCO4)c(-c3ccccc3)[nH]2)c1	Tau fluor cs 8.9µM[quencher] (no result: HPGD inh, ALDH1A1 block, JMJD2E inh)

Source: PubChem
